Most compounds without a hit are left out; they make up all but 27% or so of the library.
CYP2C19 inh: blocks human cytochrome P450 2C19; CYP2C19 Supersomes, luciferin-H EGE luminescence, 30 min; inhibition, % at 5 µM; hit rate 21% among 96,000;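 active means CYP2C19 inhibition above a set limit at 5 µM in the primary screen, cut at about 50% in these data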;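 further: plate controls were negative control wells for no effect and 2.5 mM tranylcypromine positive control for full effect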
Target sequence (P33261 whole entry, looked up): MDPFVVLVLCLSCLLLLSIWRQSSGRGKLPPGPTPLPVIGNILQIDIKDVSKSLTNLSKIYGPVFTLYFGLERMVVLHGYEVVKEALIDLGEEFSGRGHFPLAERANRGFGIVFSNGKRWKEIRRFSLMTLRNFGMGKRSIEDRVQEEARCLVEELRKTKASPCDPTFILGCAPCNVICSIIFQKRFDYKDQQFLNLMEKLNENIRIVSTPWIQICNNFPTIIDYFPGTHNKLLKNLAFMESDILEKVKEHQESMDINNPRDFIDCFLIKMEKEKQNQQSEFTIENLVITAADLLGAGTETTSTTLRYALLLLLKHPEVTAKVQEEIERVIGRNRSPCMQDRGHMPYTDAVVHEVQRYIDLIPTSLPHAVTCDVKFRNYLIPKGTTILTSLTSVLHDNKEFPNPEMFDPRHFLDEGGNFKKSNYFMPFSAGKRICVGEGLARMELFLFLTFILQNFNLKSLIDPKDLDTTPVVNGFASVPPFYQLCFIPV
CYP2C9 act: increases human cytochrome P450 2C9 activity; activation factor at 5 µM; P11712; hit rate 1.4% among 96,000; recombinant CYP2C9, luciferin-H conversion, luminescence; active compounds read high; factor 1 = untreated enzyme, 0 = blocked;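 active means activation factor of 2 or more for CYP2C9 at a 5 µM dose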;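 further: 0 = sulfaphenazole-blocked wells and 1 = vehicle-only wells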
CYP2C19 activ: cytochrome P450 2C19 (human) activation; P33261; recombinant CYP2C19, luciferin-H EGE luminescence; active compounds read high; 0 = fully inhibited enzyme, 1 = untreated enzyme; activation factor at 5 µM; 96,000 tested, under 10 active; AID 1025;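 active means activation factor of at least 2 at 5 µM in the primary screen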;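 further: 0 = wells with 2.5 mM tranylcypromine and 1 = vehicle-only wells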
CYP2C9 inhib: human CYP2C9 inhibition; P11712; CYP2C9 Supersomes, luciferin-H conversion, luminescence; inhibition, % at 5 µM; hit rate 20% among 96,000; AID 777;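 active means blocking of liver enzyme CYP2C9 beyond about 50% at 5 µM, limit read from the data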
Cav32 inh: human Cav3.2 channel inhibition, primary screen. hit rate 4% among 100,000. B-score at 10 µM. O95180. Cav3.2-expressing cells, Fluo-4 calcium fluorescence FDSS; active compounds read low;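 active means single-dose well whose peak fluorescence ratio is a statistical outlier from its plate by either plate-standardised score or position-corrected B-score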
The depositor's hits bear a star; · = not tested or not shown.

SMILES	CYP2C19 inh	CYP2C9 act	CYP2C19 activ	CYP2C9 inhib	Cav32 inh
CCN(CC)C(=O)CC(c1ccc(OC)cc1)c1c(OC)cc(OC)c2ccc(=O)oc12 (stereo unspecified)	·	·	·	·	0.625
COc1nc(N)c(S(=O)(=O)c2ccc(C)cc2)cc1C#N	53.0*	0.5	0.5	53.1*	-0.163
Cc1noc(C)c1COC(=O)c1ccccc1NC(=O)Cc1ccccc1	99.0*	0	0	97.5*	-1.88
CCOc1ccc(-n2ccnc2SCC(=O)NCc2ccc3c(c2)OCO3)cc1	81.4*	0.4	0.2	64.2*	-2.66
CCS(=O)(=O)Nc1ccc(-c2ccc(NS(=O)(=O)CC)c(OC)c2)cc1OC	·	·	·	·	0.00954
CCN(CC)S(=O)(=O)c1ccc(Br)c(OC)c1	81.7*	1.9	0.2	-85.4	-0.405
CC(=O)N1CCC2(CC1)C(C#N)=C(N)OC1=C2C(=O)CC(C)(C)C1	-7.8	1.2	1.1	-19.3	-1.65
CCC(Sc1nc2c(cnn2-c2ccc(Cl)cc2)c(=O)[nH]1)C(=O)OC (stereo unspecified)	3.5	0.7	1	29.0	-0.28
CCSc1nnc(NC(=O)CSc2c(Cl)cccc2Cl)s1	10.0	0.8	0.9	18.5	-0.229
COc1ccc(Cn2c(N)c(C#N)c3nc4ccccc4nc32)cc1OC	90.4*	0.3	0.1	66.9*	0.505
COc1ccc(N/C=C\C(=O)c2ccc3c(c2)OCO3)cc1	26.6	1.2	0.7	-19.3	-0.0241
Cc1ccc(C)c(C(=O)N(Cc2nc(-c3ccc(Cl)cc3)no2)C(C)C)c1	83.1*	0.1	0.2	88.2*	·
COC(=O)c1cn(CCOc2ccccc2F)c2ccccc12	97.7*	0	0	99.4*	-0.922
Cc1nnc(NC(=O)C2COc3ccccc3O2)s1 (stereo unspecified)	45.1	0.1	0.5	85.5*	-0.435
C=CCn1c2ccccc2c2nnc(SCC(=O)Nc3c(C)n(C)n(-c4ccccc4)c3=O)nc21	8.4	0.9	0.9	12.8	3.79*
C(=N\c1nccs1)/Nc1nccs1	5.0	0.9	0.9	12.2	-0.341
O=C(CN1CCc2ccccc2C1)NCc1ccco1	92.7*	0.6	0.1	35.2	0.295
Cc1nc(SCCO)c2oc3ccccc3c2n1	27.4	0.5	0.7	47.5	·
c1cncc(-c2nc(Oc3ccc(-c4nnco4)cc3)c3c4c(sc3n2)CCCC4)c1	93.2*	0	0.1	97.5*	·
COc1ccc(-c2oc(/N=C/N3CCOCC3)c(C#N)c2-c2ccc(OC)cc2)cc1	63.7*	0.1	0.4	89.5*	-3.88
CN1CCOCCOCCN(C)C1=O	5.5	1	0.9	-0.4	0.607
Cc1ccc(Cn2nnc3c(=O)[nH]c(C4CCCN(C(=O)Nc5ccc(F)cc5F)C4)nc32)cc1 (stereo unspecified)	40.1	0.5	0.6	53.5*	-0.84
Cc1ccc(C(=O)Nc2cccc(C(=O)O)c2)cc1S(=O)(=O)N1CCCCC1	46.9	0.4	0.5	56.6*	0.509
Cc1sc2nc3c4ccccc4c(NCc4ccco4)nn3c(=O)c2c1C	5.6	0.7	0.9	27.7	1.75
CCCC(=O)N1CCN(c2nc(CC(C)C)c3c(c2C#N)CCC3)CC1	88.8*	0.1	0.1	88.8*	-5.51*
SMILES	CYP2C19 inh	CYP2C9 act	CYP2C19 activ	CYP2C9 inhib	Cav32 inh
CCOC(=O)c1c(C)[nH]c(C(=O)CSc2nnc(CC(C)c3ccccc3)o2)c1C (stereo unspecified)	31.5	0.3	0.7	70.9*	-0.633
CC(=O)NC(NC(=S)Nc1ccc(N=Nc2ccccc2)cc1)C(Cl)(Cl)Cl (stereo unspecified)	27.0	0.7	0.7	26.6	-0.49
COc1ccc(-c2nc(Cn3c(SCc4ccc(F)cc4)nc4ccncc43)c(C)o2)cc1OC	88.6*	0.1	0.1	89.8*	-1.11
COc1ccccc1-c1cc(C(=O)NCc2cccs2)no1	4.7	2.3*	1	-126.0	0.336
Cc1noc2ncnc(Oc3ccccc3)c12	75.9*	0.5	0.2	48.8	-0.852
O=C(NCC1CCCO1)c1cccc(N2C(=O)C3C4C=CC(C4)C3C2=O)c1 (stereo unspecified)	-0.6	0.9	1	12.9	0.534
O=C(O)c1ccc(OCCn2ccnc2)cc1	-20.1	1.1	1.2	-5.7	0.0576
Cc1ccccc1Cn1c2ccccc2c2cn[nH]c(=O)c21	23.9	0.8	0.8	16.6	0.0193
O=c1c2ccccc2cnn1-c1ccc(Cl)cc1	14.2	0.9	0.9	10.3	1.25
CCN(CC)S(=O)(=O)c1cccc(C(=O)OCC(=O)C23CC4CC(CC(C4)C2)C3)c1	-1.6	0.3	1	74.2*	-2.07
COCCn1nnnc1C(c1ccc(OC)cc1OC)N1CCN(c2ccccc2F)CC1 (stereo unspecified)	30.1	0.8	0.7	19.4	-0.124
Cc1ccc(NC(=O)CCSCCC(=O)Nc2ccc(C)c(C)c2)cc1C	32.7	0.6	0.7	41.9	-6.78*
Cc1ccc(NC(=O)C2CC(=O)N(c3ccc4c5c(cccc35)CC4)C2)cc1 (stereo unspecified)	25.9	0.4	0.7	55.9*	-2.35
O=C(/C=C/c1ccccc1)NC(NC(=S)Nc1ccc(Cl)cc1)C(Cl)(Cl)Cl (stereo unspecified)	2.9	0.3	1	70.4*	-7.43*
Cc1c(C(=O)Nc2ccc3c(c2)OCO3)sc2ncn(CC(=O)N3CC(C)CC(C)C3)c(=O)c12 (stereo unspecified)	23.4	0.2	0.8	78.9*	0.772
O=C(CC12CCC(CC1)C2)NCc1ccc2c(c1)OCO2	·	·	·	·	1.02
CCOC(=O)C1CCN(S(=O)(=O)c2cccc(-c3cn4ccccc4n3)c2)CC1	32.3	0.6	0.7	37.8	0.943
Cc1ccc(CNS(=O)(=O)c2cn(C)cn2)cc1	7.0	1.2	0.9	-16.1	0.157
COC(=O)c1ccc(N=c2sc(C(=O)OC)cc(=O)n2C)cc1	·	·	·	·	0.661
COc1ccc(N2C(=O)CSC23CCCCC3)cc1	·	·	·	·	0.267
CCOC(=O)Cc1csc(NC(=O)COc2ccccc2)n1	28.5	0.5	0.7	54.7*	-1.74
CCOc1ccccc1N1C(=O)c2ccc(C(=O)Nc3cccnc3)cc2C1=O	56.6*	0.3	0.4	65.4*	-2.94*
CC(=O)SCC(Cc1ccccc1)C(=O)NCC(=O)OCc1ccccc1 (stereo unspecified)	·	·	·	·	-5.21*
CC1Cc2nc(SCC(=O)Nc3ccc(F)cc3)n(C)c(=O)c2S1 (stereo unspecified)	14.5	0.4	0.9	64.4*	·
O=C1CSC(=S)N1Cc1cccnc1	52.9*	0.2	0.5	76.5*	0.636
O=C(CSc1nc2cc(Cl)ccc2o1)c1cccs1	57.6*	0.4	0.4	60.2*	-0.891
COC(=O)C1=C(CCc2ccccc2)NC(=O)NC1c1ccc(Cl)cc1 (stereo unspecified)	·	·	·	·	-1.13
O=Cc1cn(CC(=O)N2CCCc3ccccc32)c2ccccc12	·	·	·	·	0.893
CCn1c(SCC(=O)OC)nnc1-c1ccncc1	·	·	·	·	0.0188
CC(Sc1nc(-c2ccccc2)cc(C(F)(F)F)n1)C(=O)N1CCCCC1 (stereo unspecified)	46.8	0.4	0.5	58.0*	-3.64
